Measured values reported in PubChem BioAssay AID1159580 (chemical genetic matrix, 2015).
Among all 5,500 compounds or so, about 2,000 (36%) were called active. About 18% were inconclusive and are not listed. No stated cut-off is given here; in the data, active means normalized growth mostly below about 0.91 (no sharp cut-off); inconclusive means no clear call, values can overlap the other calls; inactive means mostly above about 0.92. Some of the results follow.

Test: chemical genetic growth profiling, strain panel (AID 1159580);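 further: tested at 20 µM; growth read once vehicle control cultures reached saturation at 30 °C; 1 = growth at the plate median or of vehicle wells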
Details: growth OD

Measured: normalized growth

NC(=NCCC[C@H](N)C(=O)O)NC(CCC(=O)O)C(=O)O (stereo partly drawn)
inactive: S. cerevisiae deletion strains, locus YAL021C, strain ccr4, stronger effect = lower value 1 | S. cerevisiae deletion strains, locus YAL026C, strain drs2, stronger effect = lower value 1 | S. cerevisiae deletion strains, locus YAL030W, strain snc1, stronger effect = lower value 1 | S. cerevisiae deletion strains, locus YBL061C, strain skt5, stronger effect = lower value 1.01 | S. cerevisiae deletion strains, locus YBR009C, strain hhf1, stronger effect = lower value 1 | S. cerevisiae deletion strains, locus YBR021W, strain FUR4, stronger effect = lower value 1.02 | S. cerevisiae deletion strains, locus YBR023C, strain chs3, stronger effect = lower value 1.01 | S. cerevisiae deletion strains, locus YBR171W, strain sec66, stronger effect = lower value 1.02 | S. cerevisiae deletion strains, locus YBR229C, strain ROT2, stronger effect = lower value 1.01 | S. cerevisiae deletion strains, locus YBR231C, strain swc5, stronger effect = lower value 1.01 | S. cerevisiae deletion strains, locus YBR279W, strain paf1, stronger effect = lower value 0.998 | S. cerevisiae deletion strains, locus YCL011C, strain gbp2, stronger effect = lower value 1.01 | S. cerevisiae deletion strains, locus YCL016C, strain dcc1, stronger effect = lower value 1.01 | S. cerevisiae deletion strains, locus YCL029C, strain bik1, stronger effect = lower value 1.03 | S. cerevisiae deletion strains, locus YCL061C, strain MRC1, stronger effect = lower value 0.998 | S. cerevisiae deletion strains, locus YCL069W, strain vba3, stronger effect = lower value 1.01 | S. cerevisiae deletion strains, locus YCR088W, strain abp1, stronger effect = lower value 1.01 | S. cerevisiae deletion strains, locus YDL005C, strain med2, stronger effect = lower value 1.01 | S. cerevisiae deletion strains, locus YDL035C, strain GPR1, stronger effect = lower value 1.02 | S. cerevisiae deletion strains, locus YDL040C, strain nat1, stronger effect = lower value 1.01 | S. cerevisiae deletion strains, locus YDL074C, strain BRE1, stronger effect = lower value 1.05 | S. cerevisiae deletion strains, locus YDL101C, strain DUN1, stronger effect = lower value 1.01 | S. cerevisiae deletion strains, locus YDL185W, strain tfp1, stronger effect = lower value 1.01 | S. cerevisiae deletion strains, locus YDL192W, strain arf1, stronger effect = lower value 1.02 | S. cerevisiae deletion strains, locus YDR001C, strain nth1, stronger effect = lower value 1.01 | S. cerevisiae deletion strains, locus YDR069C, strain doa4, stronger effect = lower value 1.01 | S. cerevisiae deletion strains, locus YDR101C, strain arx1, stronger effect = lower value 1.04 | S. cerevisiae deletion strains, locus YDR137W, strain rgp1, stronger effect = lower value 0.992 | S. cerevisiae deletion strains, locus YDR159W, strain sac3, stronger effect = lower value 1.01 | S. cerevisiae deletion strains, locus YDR162C, strain NBP2, stronger effect = lower value 0.977 | S. cerevisiae deletion strains, locus YDR195W, strain ref2 0.974 | S. cerevisiae deletion strains, locus YDR297W, strain sur2, stronger effect = lower value 1.01 | S. cerevisiae deletion strains, locus YDR318W, strain mcm21, stronger effect = lower value 1 | S. cerevisiae deletion strains, locus YDR334W, strain swr1, stronger effect = lower value 1.01 | S. cerevisiae deletion strains, locus YDR335W, strain msn5, stronger effect = lower value 0.995 | S. cerevisiae deletion strains, locus YDR388W, stronger effect = lower value 1.02 | S. cerevisiae deletion strains, locus YDR392W, strain spt3, stronger effect = lower value 1.02 | S. cerevisiae deletion strains, locus YDR502C, strain sam2, stronger effect = lower value 1.01 | S. cerevisiae deletion strains, locus YEL003W, strain gim4, stronger effect = lower value 1 | S. cerevisiae deletion strains, locus YEL037C, strain rad23, stronger effect = lower value 1 | S. cerevisiae deletion strains, locus YEL061C, strain CIN8 (second series), stronger effect = lower value 1 | S. cerevisiae deletion strains, locus YEL061C, strain CIN8, stronger effect = lower value 1.01 | S. cerevisiae deletion strains, locus YER015W, strain faa2, stronger effect = lower value 1.01 | S. cerevisiae deletion strains, locus YER016W, strain bim1, stronger effect = lower value 1 | S. cerevisiae deletion strains, locus YER110C, stronger effect = lower value 1.01 | S. cerevisiae deletion strains, locus YER111C, strain swi4, stronger effect = lower value 0.996 | S. cerevisiae deletion strains, locus YER155C, strain BEM2 (second series), stronger effect = lower value 1.02 | S. cerevisiae deletion strains, locus YER155C, strain BEM2, stronger effect = lower value 1.01 | S. cerevisiae deletion strains, locus YER167W, strain BCK2, stronger effect = lower value 1.02 | S. cerevisiae deletion strains, locus YFR010W, strain ubp6, stronger effect = lower value 1.01 | S. cerevisiae deletion strains, locus YGL078C, strain dbp3, stronger effect = lower value 1.02 | S. cerevisiae deletion strains, locus YGL086W, strain mad1, stronger effect = lower value 1.04 | S. cerevisiae deletion strains, locus YGL167C, strain pmr1, stronger effect = lower value 1.01 | S. cerevisiae deletion strains, locus YGL173C, strain kem1, stronger effect = lower value 1.01 | S. cerevisiae deletion strains, locus YGL227W, strain vid30, stronger effect = lower value 1.01 | S. cerevisiae deletion strains, locus YGL240W, strain doc1, stronger effect = lower value 1.02 | S. cerevisiae deletion strains, locus YGL248W, strain PDE1, stronger effect = lower value 0.999 | S. cerevisiae deletion strains, locus YGL253W, strain hxk2, stronger effect = lower value 1.01 | S. cerevisiae deletion strains, locus YGR078C, strain PAC10, stronger effect = lower value 1.01 | S. cerevisiae deletion strains, locus YGR135W, strain pre9, stronger effect = lower value 1.04 | S. cerevisiae deletion strains, locus YGR252W, strain gcn5, stronger effect = lower value 0.991 | S. cerevisiae deletion strains, locus YHR013C, strain ard1, stronger effect = lower value 1.03 | S. cerevisiae deletion strains, locus YHR027C, strain rpn1, stronger effect = lower value 1.02 | S. cerevisiae deletion strains, locus YHR030C, strain SLT2, stronger effect = lower value 1.01 | S. cerevisiae deletion strains, locus YHR079C, strain IRE1 (second series), stronger effect = lower value 1 | S. cerevisiae deletion strains, locus YHR094C, strain hxt1, stronger effect = lower value 1.01 | S. cerevisiae deletion strains, locus YHR129C, strain ARP1, stronger effect = lower value 1.01 | S. cerevisiae deletion strains, locus YHR142W, strain chs7, stronger effect = lower value 1.02 | S. cerevisiae deletion strains, locus YHR200W, strain rpn10, stronger effect = lower value 1 | S. cerevisiae deletion strains, locus YIL066C, strain RNR3, stronger effect = lower value 1.01 | S. cerevisiae deletion strains, locus YIL073C, strain SPO22, stronger effect = lower value 1.06 | S. cerevisiae deletion strains, locus YIL125W, strain kgd1, stronger effect = lower value 1.02 | S. cerevisiae deletion strains, locus YIR030C, strain dcg1, stronger effect = lower value 1.01 | S. cerevisiae deletion strains, locus YJL092W, strain hpr5, stronger effect = lower value 1.01 | S. cerevisiae deletion strains, locus YJL095W, strain BCK1 (second series), stronger effect = lower value 1.01 | S. cerevisiae deletion strains, locus YJL095W, strain BCK1, stronger effect = lower value 1.01 | S. cerevisiae deletion strains, locus YJL115W, strain asf1, stronger effect = lower value 1 | S. cerevisiae deletion strains, locus YJL129C, strain trk1, stronger effect = lower value 1.01 | S. cerevisiae deletion strains, locus YJL134W, strain LCB3, stronger effect = lower value 1.01 | S. cerevisiae deletion strains, locus YJL154C, strain vps35, stronger effect = lower value 1.01 | S. cerevisiae deletion strains, locus YJL164C, strain tpk1, stronger effect = lower value 1.01 | S. cerevisiae deletion strains, locus YJL166W, strain qcr8, stronger effect = lower value 1.01 | S. cerevisiae deletion strains, locus YJL168C, strain set2, stronger effect = lower value 1.04 | S. cerevisiae deletion strains, locus YJL187C, strain SWE1 (second series), stronger effect = lower value 1 | S. cerevisiae deletion strains, locus YJL187C, strain SWE1, stronger effect = lower value 1 | S. cerevisiae deletion strains, locus YJR043C, strain POL32, stronger effect = lower value 1 | S. cerevisiae deletion strains, locus YKL009W, strain mrt4, stronger effect = lower value 1.03 | S. cerevisiae deletion strains, locus YKL068W, stronger effect = lower value 1 | S. cerevisiae deletion strains, locus YKL085W, strain MDH1 (second series), stronger effect = lower value 1.01 | S. cerevisiae deletion strains, locus YKL085W, strain MDH1, stronger effect = lower value 1.01 | S. cerevisiae deletion strains, locus YKL160W, strain elf1, stronger effect = lower value 1.02 | S. cerevisiae deletion strains, locus YKL190W, strain CNB1, stronger effect = lower value 1.01 | S. cerevisiae deletion strains, locus YKR001C, strain vps1, stronger effect = lower value 1.06 | S. cerevisiae deletion strains, locus YKR026C, strain gcn3, stronger effect = lower value 1.01 | S. cerevisiae deletion strains, locus YKR091W, strain srl3, stronger effect = lower value 1.01 | S. cerevisiae deletion strains, locus YLL001W, strain dnm1, stronger effect = lower value 1.01 | S. cerevisiae deletion strains, locus YLL026W, stronger effect = lower value 1.01 | S. cerevisiae deletion strains, locus YLL041C, strain sdh2, stronger effect = lower value 1.01 | S. cerevisiae deletion strains, locus YLR027C, strain aat2, stronger effect = lower value 0.998 | S. cerevisiae deletion strains, locus YLR039C, strain RIC1, stronger effect = lower value 1 | S. cerevisiae deletion strains, locus YLR058C, strain SHM2, stronger effect = lower value 1.01 | S. cerevisiae deletion strains, locus YLR102C, strain apc9, stronger effect = lower value 1.02 | S. cerevisiae deletion strains, locus YLR221C, strain rsa3, stronger effect = lower value 1.02 | S. cerevisiae deletion strains, locus YLR258W, strain gsy2, stronger effect = lower value 1.01 | S. cerevisiae deletion strains, locus YLR262C, strain YPT6 (second series), stronger effect = lower value 0.996 | S. cerevisiae deletion strains, locus YLR262C, strain YPT6, stronger effect = lower value 1.02 | S. cerevisiae deletion strains, locus YLR268W, strain sec22, stronger effect = lower value 1.04 | S. cerevisiae deletion strains, locus YLR320W, strain mms22, stronger effect = lower value 1.02 | S. cerevisiae deletion strains, locus YLR330W, strain CHS5, stronger effect = lower value 1.01 | S. cerevisiae deletion strains, locus YLR342W, strain FKS1 (second series), stronger effect = lower value 1.06 | S. cerevisiae deletion strains, locus YLR342W, strain FKS1, stronger effect = lower value 1.01 | S. cerevisiae deletion strains, locus YLR357W, strain rsc2, stronger effect = lower value 1.03 | S. cerevisiae deletion strains, locus YLR370C, strain arc18, stronger effect = lower value 1.01 | S. cerevisiae deletion strains, locus YLR371W, strain rom2, stronger effect = lower value 1.02 | S. cerevisiae deletion strains, locus YLR384C, strain iki3, stronger effect = lower value 0.996 | S. cerevisiae deletion strains, locus YLR418C, strain cdc73, stronger effect = lower value 1.01 | S. cerevisiae deletion strains, locus YML016C, strain PPZ1, stronger effect = lower value 1 | S. cerevisiae deletion strains, locus YML032C, strain rad52, stronger effect = lower value 1.02 | S. cerevisiae deletion strains, locus YML120C, strain ndi1, stronger effect = lower value 1 | S. cerevisiae deletion strains, locus YML124C, strain tub3, stronger effect = lower value 1.01 | S. cerevisiae deletion strains, locus YMR058W, strain fet3, stronger effect = lower value 1.01 | S. cerevisiae deletion strains, locus YMR078C, strain ctf18, stronger effect = lower value 1.01 | S. cerevisiae deletion strains, locus YMR125W, strain sto1, stronger effect = lower value 0.999 | S. cerevisiae deletion strains, locus YMR129W, stronger effect = lower value 0.997 | S. cerevisiae deletion strains, locus YMR205C, strain PFK2, stronger effect = lower value 1.02 | S. cerevisiae deletion strains, locus YMR223W, strain ubp8, stronger effect = lower value 0.985 | S. cerevisiae deletion strains, locus YMR231W, strain pep5, stronger effect = lower value 0.989 | S. cerevisiae deletion strains, locus YMR307W, strain GAS1, stronger effect = lower value 1 | S. cerevisiae deletion strains, locus YNL067W, strain RPL9B, stronger effect = lower value 0.995 | S. cerevisiae deletion strains, locus YNL071W, strain lat1, stronger effect = lower value 1.01 | S. cerevisiae deletion strains, locus YNL153C, strain GIM3, stronger effect = lower value 0.989 | S. cerevisiae deletion strains, locus YNL209W, strain ssb2, stronger effect = lower value 1 | S. cerevisiae deletion strains, locus YNL233W, strain BNI4, stronger effect = lower value 1.03 | S. cerevisiae deletion strains, locus YNL248C, strain rpa49, stronger effect = lower value 1.01 | S. cerevisiae deletion strains, locus YNL250W, strain rad50, stronger effect = lower value 1.02 | S. cerevisiae deletion strains, locus YNL271C, strain bni1, stronger effect = lower value 0.999 | S. cerevisiae deletion strains, locus YNL298W, strain CLA4, stronger effect = lower value 1.01 | S. cerevisiae deletion strains, locus YNL307C, strain MCK1, stronger effect = lower value 1.03 | S. cerevisiae deletion strains, locus YNL322C, strain KRE1 (second series), stronger effect = lower value 1.01 | S. cerevisiae deletion strains, locus YNL322C, strain KRE1, stronger effect = lower value 1.01 | S. cerevisiae deletion strains, locus YNR049C, strain mso1, stronger effect = lower value 1.02 | S. cerevisiae deletion strains, locus YNR052C, strain pop2, stronger effect = lower value 1.01 | S. cerevisiae deletion strains, locus YOL012C, strain htz1 1.47 | S. cerevisiae deletion strains, locus YOL147C, strain pex11, stronger effect = lower value 1.02 | S. cerevisiae deletion strains, locus YOR001W, strain rrp6, stronger effect = lower value 1.02 | S. cerevisiae deletion strains, locus YOR061W, strain CKA2, stronger effect = lower value 1.01 | S. cerevisiae deletion strains, locus YOR069W, strain VPS5, stronger effect = lower value 1.01 | S. cerevisiae deletion strains, locus YOR070C, strain gyp1, stronger effect = lower value 1 | S. cerevisiae deletion strains, locus YOR080W, strain dia2, stronger effect = lower value 0.999 | S. cerevisiae deletion strains, locus YOR083W, strain WHI5, stronger effect = lower value 1 | S. cerevisiae deletion strains, locus YOR106W, strain vam3, stronger effect = lower value 1.02 | S. cerevisiae deletion strains, locus YOR136W, strain idh2, stronger effect = lower value 1.05 | S. cerevisiae deletion strains, locus YOR144C, strain elg1, stronger effect = lower value 1.02 | S. cerevisiae deletion strains, locus YOR184W, strain ser1, stronger effect = lower value 1.01 | S. cerevisiae deletion strains, locus YOR265W, strain rbl2, stronger effect = lower value 1 | S. cerevisiae deletion strains, locus YOR270C, strain vph1, stronger effect = lower value 1.02 | S. cerevisiae deletion strains, locus YOR290C, strain snf2, stronger effect = lower value 1.02 | S. cerevisiae deletion strains, locus YOR316C, strain cot1, stronger effect = lower value 1.02 | S. cerevisiae deletion strains, locus YPL051W, strain arl3, stronger effect = lower value 0.995 | S. cerevisiae deletion strains, locus YPL078C, strain atp4, stronger effect = lower value 1 | S. cerevisiae deletion strains, locus YPL106C, strain sse1, stronger effect = lower value 1.02 | S. cerevisiae deletion strains, locus YPL240C, strain hsp82, stronger effect = lower value 1 | S. cerevisiae deletion strains, locus YPR119W, strain clb2, stronger effect = lower value 1.01 | S. cerevisiae deletion strains, locus YPR141C, strain kar3, stronger effect = lower value 1.01 | S. cerevisiae deletion strains, locus YPR163C, strain tif3, stronger effect = lower value 1.02 | S. cerevisiae deletion strains, locus YPR167C, strain met16, stronger effect = lower value 1.02 | S. cerevisiae deletion strains, strain wtn01, stronger effect = lower value 1.05 | S. cerevisiae strains, strain wild type, stronger effect = lower value 1.01
